In ChEMBL document CHEMBL1157539, “Thousands of chemical starting points for antimalarial lead identification” (Nature, 2010) one finds Inhibition data, which are given here for 15 molecules.

The assay has as its system HepG2. Nature of the assay: GSK_TCMDC: Percent inhibition of human HepG2 cell line. Test compounds present at 10uM. The class given is functional.
For `Fc1ccc2[nH]c(-c3cccc(-c4cccc(CNCC5CCCO5)c4)c3)nc2c1.O=C(O)C(F)(F)F` (stereo not given), the Inhibition was 40%.

In turn, `Cc1cc(C(=O)CN2C(=O)NC3(CCOc4ccccc43)C2=O)c(C)n1Cc1ccc(F)cc1` (stereo not given) returned an Inhibition of 1%. Consider `O=C(NCC1CCC(CNCCc2ccccc2)CC1)Nc1ccc(Cl)c(Cl)c1` (stereo not given), for which the Inhibition is listed as 24%.

Take `CNCCNCc1cccc(-c2ccc(-c3nc4cc(C(F)(F)F)ccc4[nH]3)cc2)c1.O=C(O)C(F)(F)F`: the Inhibition stood at 21%. `Cl.Cn1ccc(-c2cccc(Nc3ccnc4cc(-c5nccs5)ccc34)c2)n1` registered an Inhibition of 39%.

`O=C(Nc1cccc(-c2ccc(CN3CCNCC3)cc2)c1)c1cccc(Cl)c1.O=C(O)C(F)(F)F` had an Inhibition of 30%. Consider `OC(CNC1CCCCC1)Cn1c2ccc(Br)cc2c2cc(Br)ccc21` (stereo not given), for which the Inhibition was determined as 10%. The figure for `CC(CCc1ccccc1)NCC(O)c1ccc2c3c(cccc13)C(=O)N2C.Cl` (stereo not given) is 37%.

Molecule `Nc1cc(-c2ccc3c(N)nccc3c2)ccc1Cl` had an Inhibition of 1%.

Regarding `c1cn(CCCNc2ncc(-c3ccsc3)c(-c3nccs3)n2)cn1`, the Inhibition is on record as 0%. The figure for `Cc1cc(F)ccc1N(c1nc(-c2cc(Cl)ccc2Cl)cs1)C1CCNC1.O=C(O)C(F)(F)F` (stereo not given) is 19%; for `COc1ccc(NC(=O)Nc2ccc(-c3ccncc3)c(C(F)(F)F)c2)cc1N1CCN(C)CC1` it is 5%; for `CC(C)Nc1nc(NCCc2c[nH]cn2)nc(NCc2ccc(Cl)c(Cl)c2)n1` it is 0%. The figure for `CCCC(=O)c1cnc2c(I)cccc2c1Nc1ccccc1C` is 7%; for `CN1CCN(CCNc2c3ccccc3nc3ccc4ccccc4c23)CC1.Cl` it is 22%.
